# Compounds with a hit are over-represented: about 0.41% of the library has one in this group of screens.
# N370S GC mod – inhibitors or activators of N370S glucocerebrosidase for Gaucher disease | P04062 | N370S GC spleen homogenate, 4MU-glucoside fluorescence | Potency, µM (titrated, usually from 59.4 µM), inactives show at the highest dose activity change, negative = inhibition, most hits filed as inhibitors | 0.092% of 330,000 active;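 note: potency is the fitted concentration of half-maximal effect; 0% = full enzyme activity and -100% = no enzyme basal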
# GAA glycogen – inhibitors or activators of human alpha-glucosidase glycogen cleavage; recombinant GAA, glycogen substrate, Amplex Red glucose oxidase fluorescence; Potency, µM (doses to about 76.4 µM), inactives show at the top dose activity change, negative = inhibition, usual class: inhibitors; 0.38% of 300,000 active; AID 2100;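 note: potency is the fitted concentration of half-maximal effect; 0% = full enzyme reaction and -100% = no-enzyme basal signal; the screen sought inhibitors and activators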
#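 Natural-substrate format: glycogen cleavage by 4 nM human enzyme, glucose read by Amplex Red coupling (Ex 573, Em 610 nm). Normalized to enzyme and no-enzyme controls.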
# GLA inh pH 4.5 – blocks human alpha-galactosidase A at pH 4.5 | AID 1467 | activity change, negative = inhibition, % at 105 µM | 230,000 tested, under 10 active | purified enzyme, 4-MU-alpha-Gal fluorescence, pH 4.5 | P06280;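 note: 0% = full activity with enzyme and -100% = basal without enzyme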
# Target sequence (P06280 whole entry, looked up): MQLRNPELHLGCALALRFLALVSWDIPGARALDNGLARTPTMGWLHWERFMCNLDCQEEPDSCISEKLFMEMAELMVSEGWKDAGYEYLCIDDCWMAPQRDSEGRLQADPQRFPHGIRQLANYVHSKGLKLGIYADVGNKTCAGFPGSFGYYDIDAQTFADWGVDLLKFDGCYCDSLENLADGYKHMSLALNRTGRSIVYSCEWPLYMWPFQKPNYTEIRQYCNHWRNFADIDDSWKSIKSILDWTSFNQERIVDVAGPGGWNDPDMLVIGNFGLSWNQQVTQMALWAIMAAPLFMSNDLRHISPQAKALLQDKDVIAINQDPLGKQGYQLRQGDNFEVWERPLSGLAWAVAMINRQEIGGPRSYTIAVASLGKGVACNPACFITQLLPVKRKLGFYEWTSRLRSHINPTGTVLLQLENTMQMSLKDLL
# GAA inhib – blocks human lysosomal alpha-glucosidase; P10253; purified human GAA, 4-MU-alpha-glucoside fluorescence; Potency, µM (highest dose often 76.9 µM), inactives show at the top dose activity change, negative = inhibition, actives largely listed as inhibitors; 0.005% of 200,000 active;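 note: potency is the fitted concentration of half-maximal effect; plate controls were uninhibited enzyme wells for no effect and no-enzyme background for full effect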
#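 Read-out is 4-methylumbelliferone fluorescence (Ex 365/Em 440 nm) after NaOH/glycine stop at pH 10. Enzyme 4 nM, substrate 400 uM, pH 5.0 citrate buffer, 20 min room temperature; AC50 from Hill-equation concentration-response.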
# GLA spleen mod – alpha-galactosidase A (human) modulation. 0.008% of 240,000 active. AID 2107. human spleen homogenate, 4MU-alpha-Gal fluorescence, 40 min. P06280. Potency, µM (series often up to 80 µM), for the others: at the top dose activity change, negative = inhibition, hits mostly inhibitors;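 note: potency is the fitted concentration of half-maximal effect; 0% = enzyme with vehicle and -100% = no enzyme basal signal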
#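 Spleen homogenate 1 ug + cpd (titration) + 4-MU-alpha-D-galactopyranoside 1 mM; 37C 40 min; 50 mM citrate/phosphate pH 5.0, 0.01% Tween-20; stop pH 10; fluorescence 365/440; AC50 via Hill.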
# GAA spleen mod – inhibits or activates alpha-glucosidase in human spleen homogenate | P10253 | 0.006% of 240,000 active | human spleen homogenate, 4-MU-alpha-glucoside fluorescence | Potency, µM (highest dose often 79.9 µM), for the others: top-dose activity change, negative = inhibition, usual class: inhibitors;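 note: potency is the fitted concentration of half-maximal effect; 0% = enzyme with vehicle and -100% = no enzyme basal signal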
#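 Human spleen homogenate (1 ug) with 4-methylumbelliferyl-alpha-D-glucopyranoside (1 mM final) in 50 mM citrate/phosphate pH 5.0, 0.01% Tween-20; 40 min at 37 C. Stopped at pH 10; 4-MU fluorescence Ex 365/Em 440 nm; AC50 by Hill fit.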
# * = called active by the depositor; ? = inconclusive; nt = no result shown; [ ] = dose if it differs, or a comment. Calls come from the whole dose curve; as a rule, active = well fitted curve in the direction sought with a large enough effect; inconclusive = small, poorly fitted or top-dose-only effect, or another doubt; inactive = no such curve, though single readings can be large; an effect the other way counts as inactive or inconclusive.
SMILES,N370S GC mod,GAA glycogen,GLA inh pH 4.5,GAA inhib,GLA spleen mod,GAA spleen mod
COc1cc(/C=N/Nc2ccccn2)cc(OC)c1O,19%,18µM*,-12,-6%,-8%,-9%
Cc1ccc(S(=O)(=O)NNc2ccccc2)cc1,nt,?,1,4%,3%,-5%
O=C(NC1(C(F)(F)F)Oc2ccccc2O1)N1CCCC1,2%,7.9µM*,2,-3%,4%,2%
Cc1c(-c2cccc(NC(=O)c3ccco3)c2)nc2ncccn12,?,3%,?,?,?,?
O=C(O)c1ccccc1NC(=O)N1c2ccccc2Sc2ccccc21,nt,18µM*,nt,nt,nt,nt
CCOC(=O)Nc1ccc2c(c1)Nc1ccccc1S2,-5%,14µM*,-8,-10%,0%,2%
CCN(CC)c1ccc(/C=N/Nc2cccc(C)c2)c(O)c1,-2%,-27%,2,1%,-3%,-9%
Oc1ccc(NC(=S)Nc2ccc(O)cc2)cc1,?,3.1µM*,7,-5%,10%,4%
C#CCOCCOCCOCCNc1nc(N2CCN(C(=O)CCCCCCCCCCNC(=O)[C@@H](CCSC)n3cc(CCO)nn3)CC2)nc(N2CCN(C(=O)CCCCCCCCCCNC(=O)[C@H](CCCN=C(N)N)n3cc(C[C@@H](C)CC)nn3)CC2)n1,7.9µM*,nt,nt,nt,nt,nt
Clc1ccc(-c2nc3ccccn3c2CN2CCOCC2)cc1,-11%,0%,-11,?,-9%,-8%
S=C(Nc1ccc(Nc2ccccc2)cc1)N1CCN(c2ncccn2)CC1,-8%,8.9µM*,-3,2%,2%,-7%
COc1ccc(C(=O)NCCn2cc(SC(C)c3ccccc3)c3ccccc32)cc1OC (stereo unspecified),nt,-2%[76.3 µM],nt,nt,nt,nt
COc1cc(/C=N/Nc2ccc(C(=O)O)cc2)ccc1O,-20%,5.6µM*,-12[21.1 µM],-10%,-1%,-4%
CCN(CC)c1ccc(/C=N/Nc2nc(C)cc(C)n2)cc1,-2%,11µM*,-7,nt,3%,4%
CCCc1ccc2oc(C(=O)NCCN3CCCC(C(N)=O)C3)c(C)c2c1 (stereo unspecified),-12%,-1%[76.3 µM],nt,nt,nt,nt
Cc1ccc(S(=O)(=O)NNc2nc3ccccc3nc2C(F)(F)F)cc1,8%,28µM*,1,-11%,14%,9%
CC(=O)C1=C(c2ccccc2)NC(=S)NC1c1ccc(O)c(O)c1 (stereo unspecified),-8%,3.2µM*,-5,4%,-1%,-1%
O=C(O)CCCCCCNC(=O)c1cncc(O)c1,-16%,0%,6,3%,1%,3%
COc1cccc(-c2nc(NCc3ccccc3)c3ccccc3n2)c1,-5%,nt,nt,nt,15%,-4%
N#Cc1c(N)nc(SCc2ccccn2)c(C#N)c1-c1cccs1,1%,-4%,-8,-4%,-7%,-15%
CCc1cc[n+](-c2nc([O-])sc2C=O)cc1,-4%,4%,2,-2%,5%,0%
CCCCCn1c(CN2CCN(c3cccc(Cl)c3)CC2)nc2c1c(=O)n(C)c(=O)n2C,-5%,-11%,-8,?,5%,-1%
COC(=O)CCCCCNc1ccc(C(=O)OC)cc1N,-1%,22µM*,-6,?,7%,3%
O=C(O)c1ccccc1Sc1ccccc1S(=O)(=O)NC1CCCCC1,7%,6%,6,nt,2%,3%
Cc1c(N=Cc2c(O)n(C)c(=O)c3ccccc23)c(=O)n(-c2ccccc2)n1C,2%,-12%,6,?,-3%,-6%
CCN(CC)c1ccc(/C=N/Nc2ccccc2)c(O)c1,2%,18µM*,-10,-10%,-1%,6%
Cc1cc(C)cc(N(CC(=O)Nc2cc(C)ccc2C)S(=O)(=O)c2c(C)[nH]c(=O)[nH]c2=O)c1,8.9µM*,nt,nt,nt,nt,nt
